Measurements as given in PubChem BioAssay (NCI).
About 83,000 compounds went through this panel and 20% of them were active in at least one assay; those are over-represented in the sample as a whole.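 48-hour exposure, single concentration, 96-well plates; percent growth endpoint where 0 means no net growth. Active: below 10.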 Values without a mark were called inactive. Active and inactive are the calls of the source.

Columns and labels:
Experiment in all cases: NCI-60 one-dose screen, 48 h (100 = growth as untreated, 0 = no growth, -100 = all killed)
Settings in all cases: 10 µM unless noted
[1] = system: NCI-H226 lung
[2] = system: NCI-H322M lung
[3] = system: HOP-62 NSCLC
[4] = system: NCI-H460 lung
[5] = system: NCI-H522 lung
[6] = system: A549/ATCC NSCLC
[7] = system: 786-0 renal
[8] = system: COLO 205 colon
[9] = system: HOP-92 NSCLC

| SMILES | growth [1] | growth [2] [%] | growth [3] | growth [4] | growth [5] | growth [6] | growth [7] | growth [8] | growth [9] |
| --- | --- | --- | --- | --- | --- | --- | --- | --- | --- |
| CC1SC(c2ccc(OCc3ccccc3)cc2)N(NC(=O)C(O)(c2ccccc2)c2ccccc2)C1=O (stereo not given) | 84.5% | 49.1 | 79% | 38.5% | 24.4% | 49.3% | 59.6% | 30.8% |  |
| COc1ccc(/C=c2\nc3n(-c4ccccc4)c4nc5c6c(sc5c(=N)n4n-3c2=O)CCCC6)cc1 | 69.2% | 94.6 | 88.1% | 98.1% | 83.4% | 97.4% | 99.5% | 111% |  |
| COC(=O)[C@]12CC[C@@H](C)[C@H](C)[C@@H]1C1=CC[C@@H]3[C@@]4(C)C(C=O)=C[C@@](C)(COC(C)=O)[C@@H]4[C@H](O)C[C@@]3(C)[C@]1(C)CC2 | -25.2% (active) | 28.3 | 8.74% (active) | -64.6% (active) | -35% (active) | 1.47% (active) | -36.2% (active) | -40.4% (active) | -6.92% (active) |
| Cc1ccc(Nc2ccc(Nc3ccc(C)cc3)c3c2C(=O)c2cccc(O)c2C3=O)cc1 | 73.1% | 108 | 101% | 88.3% | 90.6% | 103% | 111% | 102% | 70.4% |
| CCOC(=O)c1c2c(n3ccc(NC(=O)OC(C)(C)C)cc13)C(=O)c1ncccc1C2=O | -63.7% (active) |  | -76.8% (active) | -82.6% (active) | -56.1% (active) | -57.3% (active) | -49.3% (active) | -54.6% (active) | -10.3% (active) |
| COC(=O)[C@]12CC[C@@H](C)[C@H](C)[C@@H]1C1=CC[C@@H]3[C@@]4(C)C(C=O)=C[C@@](C)(COC(=O)/C=C/c5ccccc5)[C@@H]4[C@H](O)C[C@@]3(C)[C@]1(C)CC2 | 10.1% | 42 | -5.38% (active) | -19.1% (active) | -16.3% (active) | 3.82% (active) | -5.1% (active) | -37% (active) | -5.49% (active) |
| COCCN(C(=O)c1ccc(F)cc1F)c1c(N)n(Cc2ccccc2)c(=O)[nH]c1=O | 94.7% | 99.8 | 103% | 116% | 98.3% | 101% | 102% | 124% | 59.3% |
| Cc1ccc2nc(NC(=O)CSc3nc(-c4ccccc4)c(C#N)c(=O)n3Cc3ccccc3)sc2c1 | 85.2% | 96.4 | 77.8% | 98.3% | 30.5% | 104% | 99.3% | 104% | 54.9% |
| COc1cccc(-c2nc3sccn3c2-c2ccnc(NCCNS(=O)(=O)c3cccc(F)c3)c2)c1 | 22.9% | 73.2 | 55.3% | 28.8% | 40.9% | 27.2% | 48.1% | 25.8% | 18.3% |
| COc1ccc2c(c1)O/C(=C/c1ccc(OCC(=O)c3ccccc3)cc1)C2=O | 104% |  | 93.6% | 118% | 94.5% | 93.2% | 101% | 129% | 98.6% |
| O=C(Nc1ccccc1)Nc1cccc(Oc2nnc(Cl)c3ccccc23)c1 | 8.66% (active) |  | -43.4% (active) | 25.3% | 2% (active) | 11.2% | 38.2% | 35.2% | -7.51% (active) |
| O=C(Nc1cccc(Cl)c1)c1cc(N=Nc2ccc([N+](=O)[O-])cc2Cl)ccc1O | 97% | 94.2 | 72.9% | 39.6% | -16.5% (active) | 67.8% | 59.1% | 82.2% | 28.3% |
| Cn1cc2c(c1)-c1nc(Nc3ccccc3)ncc1CC2 | 51.7% | 52.9 | 69.2% | 42.5% | 84.9% | 72% | 87.2% | 76.7% | 70.6% |
| S=C(c1ccc2c(c1)OCO2)N1CCN(c2ccccc2Cl)CC1 | 87.9% | 103 | 102% | 102% | 74.8% | 98.2% | 92.4% | 97.1% | 67.3% |
| CC(C)=C[C@@H]1c2c(c3ccccc3n(C)c2=O)O[C@H]2c3c(c4ccccc4n(C)c3=O)OC(C)(C)[C@@H]12 | 101% | 112 | 115% | 75.3% | 53.4% | 89.3% | 93.5% | 95.3% | -4.59% (active) |
| Cc1cccc(NC(=O)CSc2nc3ccccc3[nH]2)c1 | 92% |  | 88.7% | 105% | 90.9% | 101% | 103% | 110% | 88.4% |
| CCCCn1c(=O)c2c(nc3n2CCCN3CCc2ccc(OCC(=O)NCCN(CC)CC)cc2)n(CCCC)c1=O | 72.9% | 94.4 | 56.1% | 56.9% | 44.1% | 64.2% | 11.3% | 25.7% | 27.8% |
| N=C1CCC(=N)c2c1c(O)c1ccccc1c2O | 87.3% | 93.1 | 103% | 173% | 91.6% | 95.2% | 113% | 114% |  |
| O=C1/C(=C\c2c[nH]c3ccccc23)c2ccccc2N1c1c(Cl)cccc1Cl | 14.7% | 18.8 | 19.6% | -89.5% (active) | -57.9% (active) | 0.113% (active) | -37.7% (active) | -100% (active) | -13.7% (active) |
| COc1ccc(Nc2nnc(SCc3ccccc3F)s2)cc1 | 87.2% | 116 | 103% | 111% | 75.4% | 102% | 101% | 114% | 88.6% |
| COc1ccc(-c2nc(SC(C)C)nc(NNC(N)=S)c2C#N)cc1 | 86.4% | 91.3 | 63.7% | 22.4% | 12.8% | 49.2% | 85% | 99.9% | 41.2% |
| NC[C@H](O)c1ccc(O)c(O)c1 | 109% | 110 | 105% | 103% | 102% | 109% | 108% | 109% | 65.8% |
| N#C/C(=C\c1ccc(Br)cc1)n1nnc2cc(F)c(F)cc21 | 37.3% | 58.6 | 25.9% | 30.5% | 19.9% | 41.5% | 23.2% | 25.7% | -9.69% (active) |
